Source: PubChem BioAssay (NCI)
This is part of a sample that, as a whole, favours compounds with a hit. Of some 79,000 tested, about 15% had one in any assay. Values without a mark were called inactive. The source made the active and inactive calls. Cut-off read from the data, not from the text of the source: active = growth inhibition above about 70%; inactive = the rest.

Assay: NCI Yeast Anticancer Drug Screen. Data for the mlh1 rad18 strain (AID 175)
Conditions: S. cerevisiae mlh1 rad18 strain growth inhibition; at 50.0 µM; hits give high values
Method in brief: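 Compound-treated yeast growth, normalised to vehicle controls. Strain bears defined DNA repair mutations.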

Row | SMILES | growth inhibition
1 | NNc1ncnc2cccc(Cl)c12 | 11.9%
2 | COCCCC12C=C(OC)C(=O)C=C1OC(c1cc(OC)c(OC)c(OC)c1)C2C (centres undefined) | -14.5%
3 | COc1ccc2c(c1)CC1c3[nH]c4ccccc4c3CCN1C2 (centres undefined) | 79% (active)
4 | Cc1ccc(NCC(O)CN2CCCC2)cc1 (centres undefined) | 12.1%
5 | CC(=O)/C(C)=C\c1ccc(C(C)C)cc1 | -1.55%
6 | O=C(CO)c1ccc(-c2ccccc2)cc1 | 16.2%
7 | CCC(c1ccc(OC)cc1)c1cc2c(cc1OCCO)OCO2 (centres undefined) | 96.3% (active)
8 | Cc1ccc(C(C)(CCC(=O)O)c2ccc(C)o2)o1 | 25.4%
9 | COC(=O)c1cc(C(=O)OC)cc([N+](=O)[O-])c1 | 0.05%
10 | Cc1ccc(S(=O)(=O)OCC(C)C(c2ccccc2)c2ccccc2)cc1 (centres undefined) | 0.2%
11 | CC(C)C/C(CC(=O)CCC(=O)Nc1ccccc1[N+](=O)[O-])=N\NC(=O)c1cc2ccccc2cc1O | 29.9%
12 | CC(C)C(=O)OC1CCCCC1Cc1ccccn1 (centres undefined) | -6.8%
13 | CSc1ccc(NC(=O)Oc2ccc(NC(C)=O)cc2)cc1 | 4.45%
14 | NNC(=O)Nc1ccccc1 | -3.15%
15 | COCCNC(C)=O | 3.7%
16 | O=C1c2ccccc2C(=O)N1/N=C\c1ccc(O)cc1 | 33.5%
17 | c1ccc(CC[n+]2ccncc2)cc1 | -17.3%
18 | CCCOC(=O)Nc1cccc(Cl)c1 | 12.4%
19 | ClC(Cl)=C(c1ccccc1)c1ccccc1 | 16.9%
20 | CCCCCCCCCCCCCCCCCC/C(CC)=N/Nc1ccc([N+](=O)[O-])cc1[N+](=O)[O-] | 5.55%

Row | SMILES | growth inhibition
21 | COC(=O)c1c(-c2ccc3c(c2)OCO3)cn(C)c1C | 11.6%
22 | CCCCC1(CC)COC2(CCCC2)OC1 | 12.4%
23 | NC(=O)c1ccccc1NC(=O)C(=O)Cc1nc2ccccc2[nH]c1=O | 6.15%
24 | Cc1c(C)c(C)c2cc3c(C)c(C)c(C)c(C)c3cc2c1C | -11.6%
25 | COc1cccc(C(OC(=O)c2ccccc2)c2nncc3ccccc23)c1OC (centres undefined) | 5.8%
26 | CC(=O)OCC(COC(C)=O)C(C)=O | -22.6%
27 | CNCC1OC(OC)C2OC(C)(C)OC12 (centres undefined) | 5.05%
28 | O=[N+]([O-])C1CCC(N=Nc2c(O)ccc3ccccc23)CC1 (centres undefined) | -0.6%
29 | CCC(CO)N1CNC(=S)NC1 (centres undefined) | 0.3%
30 | Cc1cc(N=Nc2ccccc2)c2cccnc2c1N | 14.7%
31 | CCOC(=O)/C(C)=C(/O)C(=O)OCC | -27.9%
32 | CCOC(=O)Nc1nc2ccccc2n1CN1CCOCC1 | -7.8%
33 | CC(=O)CCCCO | -18.1%
34 | CCCCCCCCCCCCCCCCS(=O)(=O)N/N=C/c1ccc2c(c1)OCO2 | -3.25%
35 | CC(=O)n1[nH]c(=O)n(-c2ccc(Cl)cc2)c1=O | -73%
36 | C=CCOc1cc2c(cc1C(C)c1ccc(OCC)c(C)c1)OCO2 (centres undefined) | -1.6%
37 | CC(=O)N/N=C1\NN(C(C)=O)C2(S1)C(=O)Nc1ccccc12 (centres undefined) | 33.1%
38 | NC(CCCCn1nnc2c(=O)[nH]cnc21)C(=O)O (centres undefined) | -15.6%
39 | COCn1cnc2c(F)ncnc21 | -3.1%
